Compound activity (PubChem BioAssay)
Most compounds without a hit are left out; they make up all but 1.3% or so of the library.
PGC1a acetyl inh = inhibitors of PGC1a acetylation signal, primary screen, cell-based, U2OS, AlphaScreen, inhibitor mode; AlphaScreen anti-acetyl-lysine; with virally co-expressed GCN5 acetyltransferase; 350,000 compounds, 0.17% hits; AID 651687, 2012; inhibition, % at 15.6 µM;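 active = every replicate shows inhibition of at least 40%; inconclusive = mean inhibition at least 40% but some replicate below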;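 also: 0% = neutral control wells and 100% = positive control wells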
AI-2 QS mod = Vibrio harveyi AI-2 quorum sensing modulators, primary screen, JMH597 strain, luminescence/OD600 ratio | Vibrio harveyi JMH597 AI-2 luminescence/OD600 ratio, 9 h; hits give low values; strain lacks LuxN and CqsS sensors; 0 = neutral-control median | activity change, % at 7.5 µM | 300,000 compounds, 0.4% hits | AID 2094, 2009; in the data active = activity change below about -75%, passing the limit was not always enough; inconclusive = no clear call, values can overlap the other calls;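 also: luminescence divided by OD600 gain over 9 h not by final OD600 alone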
C2C12 statin = suppressors of statin myotoxicity in C2C12 myotubes, primary screen, cell-based, single point, plate reader. 330,000 compounds, 0.78% hits. C2C12 myotubes + simvastatin, ATP luminescence, 48 h; scaled: DMSO 0, geranylgeraniol control 100. rescue of ATP level, % at 7.49 µM;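 active = mean ATP rescue above about 67%, or every replicate alone reaching that limit, limit read from the data, passing the limit was not always enough; inconclusive = no clear call, values can overlap the other calls; inactive = mean under the limit and some replicate under it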;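 also: myotubes were challenged with 10 µM simvastatin during compound exposure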
Rce1 inhib = yeast Rce1p protease inhibitors, primary screen, biochemical, fluorescence, cell-free homogeneous; yeast membranes, quenched prenylated peptide cleavage fluorescence; calls only; 290,000 compounds, 0.27% hits; AID 2563, 2010;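 active = fall in fluorescence gain of 50% or more versus controls, with final raw signal at or below 3038400; inconclusive = same 50% fall but final raw signal above 3038400; inactive = fall in fluorescence gain under 50%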;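 also: plate controls were neutral control wells for no effect and wells lacking membranes for full effect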
Target sequence (Q03530 whole entry, looked up): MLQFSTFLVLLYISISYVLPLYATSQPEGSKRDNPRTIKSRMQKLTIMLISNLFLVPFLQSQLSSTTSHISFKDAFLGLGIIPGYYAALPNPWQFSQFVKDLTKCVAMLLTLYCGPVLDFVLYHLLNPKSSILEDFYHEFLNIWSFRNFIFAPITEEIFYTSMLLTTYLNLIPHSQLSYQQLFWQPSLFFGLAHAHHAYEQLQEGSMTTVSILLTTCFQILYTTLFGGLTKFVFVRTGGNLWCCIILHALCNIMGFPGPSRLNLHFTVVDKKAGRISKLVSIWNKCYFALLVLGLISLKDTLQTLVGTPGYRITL
HIF act = HIF pathway transcriptional activators, primary screen, cell-based, U2OS HRE-luciferase, luminescence; U2OS HRE-luciferase reporter; normalized: DMSO 0%, desferrioxamine 100%; activation, % at 7.5 µM (by protocol); 300,000 compounds, 0.32% hits; AID 1910, 2009;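 active = mean activation of at least 10% of the iron chelator positive control signal, with at least half of replicates also reaching 10%; inconclusive = mean and replicate majority disagree about reaching 10%; inactive = mean and most replicates under 10%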
Starred values were filed as active, the others as inactive.

How did Cc1noc(C)c1S(=O)(=O)Nc1ccc2c(c1)CC(=O)N([C@H](C)CO)C[C@@H](C)[C@H](CN(C)Cc1ccc(Cl)c(Cl)c1)O2 do in these assays?
PGC1a acetyl inh: -5; C2C12 statin: 87*

What do the screens show for `COc1ccccc1NC(=O)NC1(C(=O)N2CCOCC2)CCCCC1`?
AI-2 QS mod: 2; C2C12 statin: 14; Rce1 inhib: inactive; HIF act: 0

Results for CCOC(=O)C(=O)/C(=C\N(C)C)c1onc(-c2c(Cl)cccc2Cl)c1C(=O)OC ?
PGC1a acetyl inh: 10; AI-2 QS mod: 11; C2C12 statin: 85*; Rce1 inhib: inactive; HIF act: 0

What do the screens show for `O=C(C[C@H]1CC[C@@H](NC(=O)c2ccncc2)[C@H](CO)O1)NCC1CC1`?
PGC1a acetyl inh: 13; C2C12 statin: -6

How did CCN1[C@@H]2Cn3c(ccc(-c4ccccc4OC)c3=O)[C@H]1[C@@H](C(=O)N1CCOCC1)[C@@H]2CO do in these assays?
C2C12 statin: -4

What do the screens show for `C[C@@H]1CN([C@H](C)CO)C(=O)c2cc(-c3ccc(F)cc3)cnc2O[C@H]1CN(C)C(=O)Cc1ccccn1`?
PGC1a acetyl inh: -2; C2C12 statin: -1

How did Cc1ccc(NC(=O)CN2c3cccc4cccc(c34)S2(=O)=O)cc1 do in these assays?
C2C12 statin: -4

What do the screens show for `CC1CCN(c2nc3ccccc3nc2C(C#N)C(=O)NC2CCCCC2)CC1` (configuration not stated)?
AI-2 QS mod: 11; Rce1 inhib: inactive; HIF act: -1

Results for CCCN(C)C[C@@H]1Oc2ncc(-c3ccccc3)cc2C(=O)N([C@H](C)CO)C[C@H]1C ?
PGC1a acetyl inh: -1; C2C12 statin: -3

How did Cc1cc(C)c2nc(NNC(=O)c3ccc(S(=O)(=O)N4CC(C)CC(C)C4)cc3)sc2c1 (configuration not stated) do in these assays?
AI-2 QS mod: 37; C2C12 statin: 37; Rce1 inhib: inactive; HIF act: 5

What do the screens show for `Cc1noc(C)c1NC(=O)N(C)C[C@@H]1OCCCC[C@@H](C)Oc2ccc(NC(=O)NC3CCCCC3)cc2C(=O)N([C@H](C)CO)C[C@H]1C`?
PGC1a acetyl inh: -8

What do the screens show for `CC1(C)CC(=O)C(CC2C(=O)CC(C)(C)CC2=O)C(=O)C1`?
AI-2 QS mod: 16; Rce1 inhib: inactive; HIF act: 54*

What do the screens show for `Cn1c(=O)c2ncn(CC(=O)Nc3ccc4c5c(cccc35)CC4)c2n(C)c1=O`?
PGC1a acetyl inh: -15; AI-2 QS mod: 28; C2C12 statin: 30; Rce1 inhib: inactive; HIF act: -1

Results for Oc1ccc(CN2CCN(Cc3ccccc3)CC2)c2cccnc12 ?
PGC1a acetyl inh: 0; AI-2 QS mod: 38; C2C12 statin: 4; Rce1 inhib: inactive; HIF act: 11*

Results for COc1cccc(NC(=O)c2ccccc2-c2ccccc2C(=O)O)c1 ?
PGC1a acetyl inh: 81*; AI-2 QS mod: 12; C2C12 statin: -4; Rce1 inhib: inactive; HIF act: 1

Results for C[C@H]1CN([C@@H](C)CO)S(=O)(=O)c2ccc(-c3cccc(C(=O)N(C)C)c3)cc2O[C@@H]1CN(C)C ?
PGC1a acetyl inh: 0; C2C12 statin: 10

Results for Cc1nc(N2CCN(c3ccccc3)CC2)[nH]c(=O)c1CCC(C)C ?
PGC1a acetyl inh: 9; AI-2 QS mod: -1; C2C12 statin: 86*; Rce1 inhib: inactive; HIF act: 0

Results for CCN(CC)c1ccc(C(=C2C=CC(=[N+](CC)CC)C=C2)c2ccc(N(CC)CC)cc2)cc1 ?
PGC1a acetyl inh: 83*; C2C12 statin: -362

Results for CCN(CC)CCNc1cc(C)nc2c1C(=O)C(=O)C=C2N1CCCCC1 ?
PGC1a acetyl inh: 31; AI-2 QS mod: 7; C2C12 statin: 60; Rce1 inhib: inactive; HIF act: 42*
